In PubChem BioAssay (NCATS):
“And” between values parts separate entries of the source, which are not always exact repeats. Equal entries are not always repeated. Records with an inconclusive call do not appear. The source made the active and inactive calls. Unless noted, the call rests on the fitted dose curve; in most records, active means well fitted curve in the direction sought with a large enough effect; inconclusive means small, poorly fitted or top-dose-only effect, or another doubt; inactive means no such curve, though single readings can be large; an effect the other way counts as inactive or inconclusive.

What was measured:
[1] = qHTS assay for small molecule disruptors of the mitochondrial membrane potential - 1 hr assay (AID 651754; calls by dose curve; further: on the % scale 0 is the no-effect control and ±100 the full control effect; nearly all actives have a fitted effect of over 35% in size)
Outline: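 HepG2 cells, attached overnight at 37C, were exposed to compound or DMSO vehicle for 1 hr at 37C, 5% CO2, then stained with Mito-MPS dye for 30 min. Red aggregate versus green monomer fluorescence reports membrane potential.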

[2] = qHTS assay for small molecule disruptors of the mitochondrial membrane potential - 5 hr assay (AID 651755; calls by dose curve; further: on the % scale 0 is the no-effect control and ±100 the full control effect; nearly all actives have a fitted effect of over 40% in size)
Outline: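 HepG2 cells (2,000/well), attached overnight, exposed to compound 5 hr at 37C, then Mito-MPS dye 30 min. Fluorescence read for monomers (490/535 nm) and aggregates (540/590 nm).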

[3] = molecular target: Tumor necrosis factor (Homo sapiens) (UniProt P01375); test: qHTS assay to identify small molecules that stimulate Tumor Necrosis Factor-alpha (TNF-alpha) secretion (AID 651757; active means well fitted curve in the direction sought with a large enough effect in the signal ratio; the % refers to the signal ratio; further: 0% is about no effect)
Sequence of Tumor necrosis factor (Homo sapiens) (P01375 whole entry, looked up): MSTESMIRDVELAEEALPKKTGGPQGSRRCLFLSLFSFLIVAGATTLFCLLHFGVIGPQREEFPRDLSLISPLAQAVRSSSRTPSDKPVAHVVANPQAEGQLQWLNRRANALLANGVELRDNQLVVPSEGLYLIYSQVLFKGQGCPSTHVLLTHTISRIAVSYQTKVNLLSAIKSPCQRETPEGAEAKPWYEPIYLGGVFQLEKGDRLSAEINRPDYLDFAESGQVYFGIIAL
Outline: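 THP-1 cells were exposed to compounds for 17 hrs at 37 C, after which secreted TNF-alpha was measured by homogeneous HTRF (TR-FRET) using cryptate- and XL665-labeled anti-TNF-alpha antibodies, read after 3 hr at room temperature.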

[4] = qHTS assay for environmental chemicals that activate the Aryl hydrocarbon Receptor (AhR) signaling pathway (AID 651777); settings: 1A2-DRE human hepatoma cells, luciferase, 24 h; activation: hits give high values; further: % of control where 0% means no effect; nearly all actives have a fitted effect of over 15% in size
Outline: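 Following a 24 hr incubation with test chemicals at 37 C and 5% CO2, 1A2-DRE human hepatoma cells received One-Glo reagent; after 30 min at room temperature, luciferase output reflected CYP1A2 induction via AhR.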

[5] = molecular target: Peroxisome proliferator-activated receptor alpha (Homo sapiens) (UniProt Q07869); test: qHTS assay for small molecule agonists of the peroxisome proliferator-activated receptor alpha (PPARalpha) signaling pathway (AID 651778); settings: PathHunter PPARalpha complementation, chemiluminescence, 6 h; hits give high values; further: % of control where 0% means no effect
Sequence of Peroxisome proliferator-activated receptor alpha (Homo sapiens) (Q07869 whole entry, looked up, the tested form may be a part): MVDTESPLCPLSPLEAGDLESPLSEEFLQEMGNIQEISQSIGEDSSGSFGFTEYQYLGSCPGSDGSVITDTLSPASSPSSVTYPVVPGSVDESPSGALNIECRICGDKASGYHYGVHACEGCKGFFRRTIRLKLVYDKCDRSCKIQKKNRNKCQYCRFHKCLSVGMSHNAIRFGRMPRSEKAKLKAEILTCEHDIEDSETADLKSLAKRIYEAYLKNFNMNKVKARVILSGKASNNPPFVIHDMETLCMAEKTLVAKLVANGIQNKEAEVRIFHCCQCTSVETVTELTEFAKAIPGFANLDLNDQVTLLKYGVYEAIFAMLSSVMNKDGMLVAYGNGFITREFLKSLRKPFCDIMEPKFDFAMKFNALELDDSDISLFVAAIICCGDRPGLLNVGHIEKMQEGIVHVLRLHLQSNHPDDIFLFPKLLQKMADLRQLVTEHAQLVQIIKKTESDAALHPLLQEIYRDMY
Outline: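 Enzyme-fragment complementation assay in which ligand-bound PPARalpha translocates and forms an active enzyme that generates chemiluminescence. Cells were plated overnight, exposed to compound for 6 hr at 37 C, and then given detection reagent for 60 min at room temperature.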

[6] = molecular target: Nuclear receptor ROR-gamma (Homo sapiens) (UniProt P51449); test: qHTS assay for small molecule antagonists of the retinoid-related orphan receptor gamma (ROR-gamma) signaling pathway (AID 651802); further: series mostly up to about 92 µM; on the % scale 0 is the no-effect control and ±100 the full control effect; nearly all actives have a fitted effect of over 60% in size
Sequence of Nuclear receptor ROR-gamma (Homo sapiens) (P51449 whole entry, looked up): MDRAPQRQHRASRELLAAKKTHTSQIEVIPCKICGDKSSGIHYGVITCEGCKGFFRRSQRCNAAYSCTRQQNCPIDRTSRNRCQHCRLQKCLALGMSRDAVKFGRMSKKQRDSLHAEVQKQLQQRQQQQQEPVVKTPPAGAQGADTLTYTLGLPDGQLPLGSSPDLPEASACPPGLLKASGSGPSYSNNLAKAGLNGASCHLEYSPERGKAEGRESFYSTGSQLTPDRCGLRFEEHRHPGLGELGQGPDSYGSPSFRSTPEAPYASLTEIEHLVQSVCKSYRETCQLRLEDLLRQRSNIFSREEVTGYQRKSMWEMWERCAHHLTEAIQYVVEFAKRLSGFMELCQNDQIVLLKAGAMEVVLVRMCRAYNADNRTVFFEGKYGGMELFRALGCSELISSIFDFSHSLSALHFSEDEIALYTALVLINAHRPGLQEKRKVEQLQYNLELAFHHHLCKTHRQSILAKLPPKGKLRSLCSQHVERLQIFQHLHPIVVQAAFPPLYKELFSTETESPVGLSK
Outline: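 CHO cells carrying TET-inducible ROR-gamma and an ROR response element–luciferase reporter were exposed to compound, then induced with doxycycline. After 16hr at 37C, luminescence was read; lower signal indicates antagonism.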

[7] = qHTS assay for small molecule agonists of the antioxidant response element (ARE) signaling pathway measured by Nrf2-dependant transcriptional activity (AID 720636; active means well fitted curve in the direction sought with a large enough effect in the repeat runs; an effect the other way counts as inactive or inconclusive;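 further: HepG2 cells with an ARE-driven luciferase reporter; % of control where 0% means no effect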)
Outline: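 ONE-Glo luminescence, read 30 min after reagent addition at room temperature, reflected ARE reporter activity in HepG2 cells that had been incubated with compound for 16 hr at 37 C in 1% dialyzed FBS.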

[8] = qHTS assay for small molecule agonists of the antioxidant response element (ARE) signaling pathway measured by Nrf2-dependant transcriptional activity - cell viability counter screen (AID 720653; active means well fitted curve in the direction sought with a large enough effect in the repeat runs; an effect the other way counts as inactive or inconclusive; further: on the % scale 0 is the no-effect control and ±100 the full control effect); settings: ARE-bla HepG2 viability, CellTiter-Glo ATP luminescence, 16 h; hits give low values
Outline: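 ARE-bla HepG2 cells treated with compounds for 16 h at 37C; this counter screen measures viability as intracellular ATP by CellTiter-Glo luminescence after 30 min at room temperature.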

[9] = qHTS assay for cell viability of HEK293 cells (AID 743288); settings: ATP luminescence (CellTiter-Glo), 18 h, hits give low values; further: on the % scale 0 is the no-effect control and ±100 the full control effect; nearly all actives have a fitted effect of over 50% in size
Outline: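 Luminescent ATP quantitation served as the viability read-out. Cells (parental HEK293, 2,000/well) received compounds after at least 5 h at 37 C and were exposed for 18 h before a 30 min room-temperature reagent step.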

[10] = qHTS assay for cell viability of the p53RE-bla HCT-116 cell line (AID 743292); further: on the % scale 0 is the no-effect control and ±100 the full control effect; nearly all actives have a fitted effect of over 55% in size
Outline: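 After plating at 4,000 cells per well and a 5 h rest at 37 C, HCT-116 cells carrying p53RE-bla received test chemicals in DMSO. Sixteen hours later at 37 C, CellTiter-Glo was added and luminescence recorded following 30 min at room temperature.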

[11] = molecular target: Nuclear receptor subfamily 1 group I member 2 (Rattus norvegicus) (UniProt Q9R1A7); test: qHTS assay for small molecule activators of the rat pregnane X receptor (rPXR) signaling pathway (AID 651751; call rule not given here; further: 0% is about no effect); settings: rPXR reporter cells, luciferase (One-Glo), 24 h
Sequence of Nuclear receptor subfamily 1 group I member 2 (Rattus norvegicus) (Q9R1A7 whole entry, looked up): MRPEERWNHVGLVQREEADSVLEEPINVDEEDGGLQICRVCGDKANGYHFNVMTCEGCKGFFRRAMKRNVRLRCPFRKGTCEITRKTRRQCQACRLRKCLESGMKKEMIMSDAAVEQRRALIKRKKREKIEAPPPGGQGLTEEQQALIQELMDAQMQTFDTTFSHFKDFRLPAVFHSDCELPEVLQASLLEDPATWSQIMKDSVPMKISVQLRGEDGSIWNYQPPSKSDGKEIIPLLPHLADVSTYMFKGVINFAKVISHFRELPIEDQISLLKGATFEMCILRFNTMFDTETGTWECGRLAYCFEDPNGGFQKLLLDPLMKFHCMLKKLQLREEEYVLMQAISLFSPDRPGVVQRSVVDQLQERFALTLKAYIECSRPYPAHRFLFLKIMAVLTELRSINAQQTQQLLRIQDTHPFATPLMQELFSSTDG

[12] = qHTS assay for small molecule activators of the human pregnane X receptor (PXR) signaling pathway (AID 720659; call rule not given here; further: 0% is about no effect)
[13] = qHTS assay for small molecule antagonists of the retinoid-related orphan receptor gamma (ROR-gamma) signaling pathway - cell viability counter screen (AID 720652; active means well fitted curve in the direction sought with a large enough effect in the repeat runs; an effect the other way counts as inactive or inconclusive;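 further: series mostly up to about 92 µM; compound exposure lasted 16 hr before ATP read; on the % scale 0 is the no-effect control and ±100 the full control effect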)
Outline: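 Counter screen in CHO cells carrying TET-inducible ROR-gamma and an ROR response element-luciferase reporter; cells plated 5 hr, compound pinned, doxycycline added, then 16 hr at 37 C. Viability read as intracellular ATP by CellTiter-Glo luminescence.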

CC=C(Cl)Cl
inactive: Potency [1] | Potency [2] | Potency [3] | activation [4] -0.394% | max response [5] -5.05% | Potency [6] | outcome [7] | max response [8] -6.27% | max response [9] 5.81% | Potency [10] | max response [11] -4.19% | outcome [12]

CN(C)CCCNCCCN
inactive: Potency [1] | Potency [2] | Potency [3] | activation [4] 0.0352% | max response [5] -2.56% | Potency [6] | outcome [7] | Potency [13] | max response [8] -2.03% | Potency [10] | max response [11] -0.438% | outcome [12]

O=[N+]([O-])c1cccc(Cl)c1
inactive: Potency [1] | Potency [2] | Potency [3] | activation [4] 0.317% | max response [5] -3.34% | Potency [6] | outcome [7] | Potency [13] | max response [8] -6.97% | Potency [10] | max response [11] 0.107% | outcome [12]

CCNc1ccccc1
inactive: Potency [1] | Potency [2] | Potency [3] | activation [4] 0.398% | max response [5] -1.14% | Potency [6] | outcome [7] | max response [8] -0.56% | max response [9] -1.34% | Potency [10] | max response [11] -2.55% | outcome [12]

S=C([S-])NCCNC(=S)[S-].[Zn+2]
inactive: Potency [1] | Potency [2] | Potency [3] | activation [4] 0.897% and 8.85% and 0.332% | max response [5] -15.1% and -9.87% and -6.7% | Potency [6] | Potency [13] | max response [8] -3.47% and -31.7% and -9.84% | max response [9] 1.36% and -44.1% and -10.7% | max response [11] -5.53% and -7.82% and -4.11%

Cc1ccc(C)o1
inactive: Potency [1] | Potency [2] | Potency [3] | activation [4] -0.971% | max response [5] -7.85% | Potency [6] | outcome [7] | Potency [13] | max response [8] -12.8% | max response [9] -6.28% | Potency [10] | max response [11] -1.6% | outcome [12]

Cc1ccc(Cl)cc1
inactive: Potency [1] | Potency [2] | Potency [3] | activation [4] -0.186% | max response [5] -0.102% | Potency [6] | outcome [7] | Potency [13] | max response [8] 4.9% | Potency [10] | max response [11] -4.31% | outcome [12]

O=C(Cl)c1c(Cl)cccc1Cl
inactive: Potency [1] | Potency [2] | Potency [3] | activation [4] -1.9% | max response [5] -3.46% | Potency [6] | outcome [7] | max response [8] 10.8% | max response [9] 0.0079% | Potency [10] | max response [11] -2.88% | outcome [12]

N#CCc1ccccc1[N+](=O)[O-]
inactive: Potency [1] | Potency [2] | Potency [3] | activation [4] 4.16% | max response [5] -3.4% | Potency [6] | outcome [7] | Potency [13] | max response [8] 3.79% | max response [9] -6.51% | Potency [10] | max response [11] 8.31%

Nc1c(Cl)cc(Cl)cc1Cl
inactive: Potency [1] | Potency [2] | Potency [3] | activation [4] -0.694% | max response [5] -2.57% | outcome [7] | Potency [13] | max response [8] -2.36% | max response [9] -2.95% | Potency [10] | max response [11] -2.23% | outcome [12]

O=CNc1ccccc1
inactive: Potency [1] | Potency [2] | Potency [3] | activation [4] -0.556% | max response [5] -2.49% | Potency [6] | outcome [7] | Potency [13] | max response [8] -3.88% | Potency [10] | max response [11] 1.37% | outcome [12]

Nc1ccccc1[N+](=O)[O-]
inactive: Potency [1] | Potency [2] | Potency [3] | activation [4] -0.331% | max response [5] -3.89% | Potency [6] | outcome [7] | max response [8] -18.4% | max response [9] -7.67% | Potency [10] | max response [11] -0.731% | outcome [12]

COC(=O)c1ccccc1
inactive: Potency [1] | Potency [2] | Potency [3] | activation [4] -0.388% | max response [5] -4.31% | Potency [6] | outcome [7] | max response [8] 3.39% | Potency [10] | max response [11] 0.652% | outcome [12]

Cc1cccc2ccccc12
inactive: Potency [1] | Potency [2] | Potency [3] | activation [4] -0.124% | max response [5] -1.89% | Potency [6] | outcome [7] | Potency [13] | max response [8] -3.61% | Potency [10] | max response [11] 3.98% | outcome [12]

CCN(C(=O)N(CC)c1ccccc1)c1ccccc1
inactive: Potency [1] | Potency [2] | Potency [3] | activation [4] -1.64% | max response [5] -4.39% | Potency [6] | outcome [7] | Potency [13] | max response [8] -10.4% | max response [9] -19.1% | Potency [10] | max response [11] -2.68%

CCOC(=O)C(C)C(C)=O (stereo unspecified)
inactive: Potency [1] | Potency [2] | Potency [3] | activation [4] 0.277% | max response [5] -3.29% | outcome [7] | Potency [13] | max response [8] -7.43% | max response [9] 2.57% | Potency [10] | max response [11] 4.21% | outcome [12]

Nc1cccc(S(=O)(=O)O)c1
inactive: Potency [1] | Potency [2] | Potency [3] | activation [4] -0.739% | max response [5] -1.84% | Potency [6] | outcome [7] | max response [8] 8.17% | max response [9] 0.367% | max response [11] 7.17%

FC(F)(F)c1ccccc1Cl
inactive: Potency [1] | Potency [2] | Potency [3] | activation [4] -0.14% | max response [5] -1.82% | outcome [7] | Potency [13] | max response [8] -5.26% | max response [9] 10.1% | max response [11] -1.61% | outcome [12]
